molecular target: Dihydroorotate dehydrogenase (quinone), mitochondrial (Plasmodium falciparum (isolate 3D7)) (UniProt Q08210); assay: PfDHODH enzyme inhibitors, primary screen, biochemical, C-terminal His tag, absorbance 600 nm (AID 1175); conditions: DCIP absorbance 600 nm, higher = more signal, called active from +8 up or from −8 down;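 note: recombinant parasite enzyme with a five histidine tag at its C terminus; test concentration not given here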
Sequence (Q08210 whole entry, looked up): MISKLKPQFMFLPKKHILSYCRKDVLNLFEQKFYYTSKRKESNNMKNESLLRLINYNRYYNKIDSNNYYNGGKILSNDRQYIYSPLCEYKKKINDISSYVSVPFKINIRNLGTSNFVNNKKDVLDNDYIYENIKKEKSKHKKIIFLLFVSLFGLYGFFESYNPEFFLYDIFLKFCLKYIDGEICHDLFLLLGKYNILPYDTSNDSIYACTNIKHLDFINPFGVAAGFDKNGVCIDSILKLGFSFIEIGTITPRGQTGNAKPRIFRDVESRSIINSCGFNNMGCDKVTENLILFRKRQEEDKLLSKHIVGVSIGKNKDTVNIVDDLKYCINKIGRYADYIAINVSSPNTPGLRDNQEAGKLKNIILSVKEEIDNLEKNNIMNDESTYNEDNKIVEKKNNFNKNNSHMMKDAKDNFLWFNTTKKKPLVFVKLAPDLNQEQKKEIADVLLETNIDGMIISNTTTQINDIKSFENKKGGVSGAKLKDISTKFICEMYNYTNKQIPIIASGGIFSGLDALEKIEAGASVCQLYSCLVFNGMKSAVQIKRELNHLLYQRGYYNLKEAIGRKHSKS

Composite z-score, inactive:
CC(C)(C)OC(=O)CC[C@]1(C(=O)N2CCCCC2)COC(c2ccc(OCCCO)cc2)=N1 -0.509
O=C1[C@@]23C=C(Br)[C@H](C[C@@H]2COC3)[C@@]12CO2 0.571
O=C1C[C@@](C(=O)NCc2ccccc2)(c2ccc([N+](=O)[O-])cc2)[C@@H](c2ccc(CO)cc2I)N1CC12CC3CC(CC(C3)C1)C2 -0.0036
O=C1C[C@@](C(=O)NCC(F)(F)F)(c2ccc([N+](=O)[O-])cc2)[C@@H](c2ccc(CO)cc2)N1CC12CC3CC(CC(C3)C1)C2 0.042
CN1C(=O)C2C=CC(C(O)c3ccc(I)cc3)N(Nc3ccccc3)C2C1=O (stereo not drawn) -0.359
COc1cc(C(O)C2C=CC3C(=O)N(Cc4ccccc4)C(=O)C3N2n2cnnc2)cc(OC)c1OC (stereo not drawn) -1.12
C=C(COC)/C(=C/C[C@@H](OC(=O)c1ccncc1)c1ccccc1OCCO)c1cc(C(=O)OC)ccc1OC -4
CC(C)C[C@@H]1NC(=O)[C@@]23C(=O)N[C@@H](Cc4ccccc4)C2[C@H](C)[C@@]2(C)O[C@H]2C3/C=C/C/C=C\CNC(=O)[C@@H](C)NC1=O (stereo partly drawn) -0.401
CCCNC(=O)[C@@]1(Sc2ccc(C)cc2)CC(=O)N(C(C)C)[C@@H]1c1ccc(CO)cc1I -0.5
CN1C(=O)C2C(C1=O)C1C=C(CCCO)C2C(c2cccs2)N1Cc1cc2c(cc1Br)OCO2 (stereo not drawn) -0.539
C=C(CCCC)/C(=C/C[C@H](OC(C)=O)c1ccc(OCCO)cc1)c1cc(C(=O)OC)ccc1OC -0.793
COC(=O)[C@@]1(Cc2ccc(OC)cc2)[C@H]2c3cc(C(=O)N4CCCC4)n(Cc4ccc(OC(F)(F)F)cc4)c3C[C@H]2CN1C(=O)c1ccccc1 -0.731
CS(=O)(=O)CCOC(=O)C1=CC(CCCO)=CC(C2CC2)N(Cc2cccc(OC(F)(F)F)c2)C=C1C(=O)OCCS(C)(=O)=O (stereo not drawn) -0.0527
COC(=O)C1=CC(CCCO)=CC(C)N(Cc2cccc(OC(F)(F)F)c2)C=C1C(=O)OC (stereo not drawn) -2.73
[N-]=[N+]=NCc1ccccc1[C@@H]1OC(c2ccc(OCCCO)cc2)=N[C@]1(Cc1ccccc1)C(=O)NCCN1CCOCC1 1.16
CC(C)C(=C=CC[C@@H](O)c1cccc(OCCO)c1)C[C@@H](O)c1ccccn1 -6.55
O=C(NCC(O)CO)[C@@]1(CCS(=O)(=O)c2ccccc2)COC(c2ccc(OCCCO)cc2)=N1 (stereo partly drawn) 0.699
CCOC(=O)C1=C[C@@H](c2ccccc2)N(S(=O)(=O)c2ccc(C)cc2)[C@H]1c1ccccc1 -0.629
CC(C)OC(=O)CC(=O)CC(O)c1ccc([N+](=O)[O-])cc1 (stereo not drawn) -1.12
COC(=O)C1N=C(c2ccc(OCCCO)cc2)N(c2ccccc2)O1 (stereo not drawn) -1.24
NC(=O)NCC#Cc1ccc2c(c1)[C@]1(C(=O)N2)[C@H](C(=O)N2CCN(c3ncccn3)CC2)[C@H]2C(=O)O[C@H](c3ccccc3)[C@H](c3ccccc3)N2[C@@H]1c1ccc(OCCO)cc1 -0.238
[N-]=[N+]=Nc1ccccc1C[C@]1(C(=O)O)N=C(c2ccc(OCCCO)cc2)O[C@H]1c1ccccc1 0.502
C=C(/C(=C/C[C@@H](OC(C)=O)c1ccc(OCCO)cc1)c1cc(C(=O)OC)ccc1OC)C(C)C -5.7
COc1ccc(NC(=O)O[C@H]2[C@@H]3OC(=O)[C@H](Cc4cccc(Br)c4)C/C=C/C[C@@H](Cc4cccc(Br)c4)C(=O)O[C@H]3[C@@H](OC)O[C@@H]2CO)cc1 0.732
[N-]=[N+]=NCc1ccccc1[C@H]1OC(c2ccc(OCCCO)cc2)=N[C@@]1(CCS(=O)(=O)c1ccccc1)C(=O)NCc1ccccc1 0.786
COc1cc(NN2C(C(O)C3CCCCC3)C=CC3C(=O)N(C)C(=O)C32)cc(OC)c1OC (stereo not drawn) -0.187
O=C1[C@@H]2[C@@H](CC(COc3ccccc3)=C3[C@@H](CCc4ccccc4)OB(O)C[C@@H]32)C(=O)N1Cc1ccccc1 -0.77
O=C1OCCC=C[C@H]2OC34C=CCN(c5ccc(Cl)cc5)C(=O)[C@H]3N(CCCCCCO)C(=O)[C@@H]4C12 (stereo partly drawn) -0.477

From PubChem BioAssay
